The panel holds about 79,000 compounds, 15% with a hit somewhere; the sample as a whole holds those more often. The source made the active and inactive calls. No stated cut-off is given here; in the data, active means growth inhibition above about 70%; inactive means the rest.

This assay can be described thus: NCI Yeast Anticancer Drug Screen. Data for the bub3 strain (AID 167). The conditions noted are these: S. cerevisiae bub3 mutant strain, at 50.0 µM, hits give high values. The procedure, abridged:
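Screening used yeast with an engineered genetic alteration affecting cell cycle control. Compound-exposed cultures were compared with vehicle cultures, and reduced growth was taken as inhibition.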
Take `CC1CCN(CCOC(=O)C(c2ccccc2)C2C=CCCC2)C1C` (stereo not given): the growth inhibition is 62% (inactive). For `CC(CCCN(C)Cc1ccccc1)Nc1ccnc2cc(Cl)ccc12` (stereo not given), the growth inhibition is 99.5% (active). For `O=C(/C(Cl)=N/O)c1ccccc1` the value was 99% (active). Turning to `CN(C)C1C[C@@H](O[Si](C)(C)C(C)(C)C)C=C1S(=O)(=O)c1ccccc1` (stereo not given in full), the growth inhibition is 7.75% (inactive). As for `Nc1nnc(Cc2ccc(Br)cc2)o1`, the growth inhibition was -13.8% (inactive). The result for `CSc1nc(C)cc(SCc2ccc(Cl)cc2Cl)n1` reads 75% (active); that for `CC[N](CC)[Ge]([CH2]C)[CH2]C.CC[N](CC)[Ge]([CH2]C)[CH2]C`, 75% (active). For `Cc1c(-c2ccccc2)ccnc1/C=N/NC(=S)Nc1ccc(N(C)C)cc1` the value was 81.7% (active). For `Cc1cc(C)nc(NS(=O)(=O)c2ccc(Nc3c4ccccc4nc4c(C(=O)NC(CO)(CO)CO)cccc34)cc2)n1` the value was 4.45% (inactive); for `CCCC(CCC)NCCOC(=O)C(CC)c1ccccc1` (stereo not given), 49.6% (inactive); for `OCCc1ccc(-n2cnc3c(Nc4ccc(Cl)cc4)ncnc32)cc1`, 83.8% (active).

As to `Cc1cccc(N2C(=O)c3ccccc3C2(c2ccccc2)N2CCCCC2)c1` (stereo not given), the growth inhibition is 50.3% (inactive). For `CCCCN(CCO)CCNc1ccc(C)c2sc3ccccc3c(=O)c12` the value was 99.6% (active); for `Cc1ccc(C)c(C(=O)CCN)c1`, -5.3% (inactive). As for `O=C1C(C(O)(C(F)(F)Cl)C(F)(F)Cl)CCCC1C(O)(C(F)(F)Cl)C(F)(F)Cl` (stereo not given), the growth inhibition is 99.7% (active). The result for `CC(C)c1cc2c(cc1O)C(O)C1(O)CCCC(C)(C)[C@H]1CC2` (stereo not given in full) reads 93% (active). For `CN(C)[C@@H]1C(=O)C(C(=O)NCNc2nc3n[nH]nc3c(=O)[nH]2)=C(O)[C@@]2(O)C(=O)C3=C(O)c4c(O)cccc4[C@@](C)(O)[C@H]3C[C@@H]12` the value was -10.6% (inactive). The result for `CCOC(=O)c1csc(=S)[nH]1` reads 47% (inactive). With `CC(=O)[O-].O=C(N/N=C/c1ccccc1[O-])c1ccccc1.[Zn+2]`, the growth inhibition is 0.3% (inactive).

In the case of `Clc1ccc(C(CCOc2ccccc2Br)Cn2ccnc2)c(Cl)c1` (stereo not given), the growth inhibition is 99.7% (active). For `CCCC(C)C/C(C)=C\C(C)(C)C1CC(=O)N(CC)C1=O` (stereo not given), the growth inhibition was 70.9% (active). The result for `CSC(SC)=C1C(=O)NC(Cc2ccccc2)C1=O` (stereo not given) reads 50.3% (inactive); that for `CCCCCCSc1nc2ccc(N=Cc3ccccc3O)cc2s1`, 15.2% (inactive). For `Cc1cc(C(=O)O)c(C)c2c1sc1ccccc12` the value was 51.1% (inactive); for `O=C(Nc1ccc(Cl)cc1)Nc1nnc2nc(C(C(=O)/C=C/c3ccccc3)c3nc4nnc(NC(=O)Nc5ccc(Cl)cc5)n4[nH]c3=O)c(=O)[nH]n12`, 39.5% (inactive); for `O=c1c(SSc2coc3ccccc3c2=O)coc2ccccc12`, 71.9% (active).

Consider `C[n+]1c(/C=C/c2ccc(N3CCCC3)cc2)sc2ccccc21`, for which the growth inhibition was 98.2% (active).

Turning to `CCC(C(c1ccc(Cl)cc1)c1ccc(Cl)c(Cl)c1)[N+](=O)[O-]` (stereo not given), the growth inhibition is 47.5% (inactive).

With `O=C1OC(C2OC(=O)C(=O)C2C(=O)c2ccc([N+](=O)[O-])cc2)C(C(=O)c2ccc([N+](=O)[O-])cc2)C1=O` (stereo not given), the growth inhibition was 56.6% (inactive). For `O=[N+]([O-])c1ccc(O)c(C2CCCCC2)c1` the value was 100% (active); for `O=C1c2ccccc2C(=O)N1/N=C\c1ccccc1[N+](=O)[O-]`, 3.75% (inactive).

Take `CC(C)(C)C(=O)CC(=O)C(F)(F)C(F)(F)C(F)(F)F.CC(C)(C)C(=O)CC(=O)C(F)(F)C(F)(F)C(F)(F)F.CC(C)(C)C(=O)CC(=O)C(F)(F)C(F)(F)C(F)(F)F.[Gd]`: the growth inhibition was 89.2% (active). For `Oc1ccc(N=Nc2ccccc2)cc1` the value was 98.8% (active); for `Cc1cc(NC(=S)SCc2ccc(F)cc2)ccc1Br`, 92.3% (active); for `OC(CN1CCc2ccccc2C1)c1ccc2ccccc2c1` (stereo not given), 94.6% (active). For `O=C1C=C/C(=C(/c2ccc(O)c(O)c2)c2ccccc2S(=O)(=O)O)C=C1O` the value was -1.5% (inactive). Turning to `Cc1cc(N)c2cc(NC(=O)Nc3ccc4nc(C)cc(N)c4c3)ccc2n1`, the growth inhibition is 98.7% (active). For `CC(=O)N/N=C1/CC[C@@]2(C)C(=CC[C@H]3C4CCC(C(C)CCCC(C)C)[C@@]4(C)CCC32)C1(C)C` (stereo not given in full) the value was 29.6% (inactive); for `Cc1ncn(-c2ccccc2O)c1C`, -5.75% (inactive); for `Oc1ccc(-c2nnc(-c3ccccc3)nn2)cc1`, 58.5% (inactive).

Values taken from PubChem BioAssay (NCI).
